Assay [1] is described as follows: qHTS assay to test for compound auto fluorescence at 535 nm (green) in HEK293 cells (AID 720680). In general terms: qHTS replaces the single test concentration by a dilution series.
Assay [2] is described as follows: qHTS assay to test for compound auto fluorescence at 460 nm (blue) in HEK293 cell free culture (AID 720681). Summed up:
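Test compounds were pinned into cell-free culture medium (DMEM with 10% FBS) and fluorescence was read directly at Ex/Em 405/460 nm. Signals were expressed as fluorescence equivalents of triamterene, with DMSO vehicle as control.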

A short description of assay [3]: qHTS assay to test for compound auto fluorescence at 535 nm (green) in HEK293 cell free culture (AID 720682). Summed up: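 Compounds were pin-transferred into cell-free DMEM with 10% FBS, and green fluorescence was read at excitation 485 nm and emission 535 nm. Intensities were expressed as fluorescein-equivalent values.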
A short description of assay [4]: qHTS assay to test for compound auto fluorescence at 590 nm (red) in HEK293 cell free culture (AID 720683). Summed up:
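Tox21 10K library compounds were pinned into cell-free DMEM with 10% FBS and fluorescence was read at excitation 540 nm. Activity is expressed as Rose Bengal sodium equivalency.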

The nature of assay [5]: qHTS assay to test for compound auto fluorescence at 590 nm (red) in HepG2 cell free culture (AID 720684). Summed up: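 Ex 540 / Em 590 nm read of compound in cell-free MEM (10% FBS). Rose Bengal sodium reference.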
Assay [6] in a line: qHTS assay to test for compound auto fluorescence at 460 nm (blue) in HepG2 cell free culture (AID 720685). Summed up: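 Cell-free plates of MEM plus 10% FBS received 23 nL compound or DMSO vehicle; blue-channel (405/460 nm) intensity scored against triamterene as reference fluorophore.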
The nature of assay [7]: qHTS assay to test for compound auto fluorescence at 535 nm (green) in HepG2 cell free culture (AID 720686).
Assay [8] is described as follows: qHTS assay to test for compound auto fluorescence at 460 nm (blue) in HepG2 cells (AID 720687). Summed up:
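Cells (2,000/well in MEM with 10% FBS) attached overnight at 37 C, then were exposed to compound or DMSO for 1 hr at 37 C, 5% CO2. Fluorescence read at Ex/Em 405/460 nm, expressed as triamterene-equivalent signal.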

Assay [9] addresses Glucocorticoid receptor (Homo sapiens) (UniProt P04150). Description: qHTS assay to identify small molecule agonists of the glucocorticoid receptor (GR) signaling pathway (AID 720691; active = well fitted activation curve with a large enough effect in the signal ratio in the repeat runs, not every such curve was filed as active; inconclusive = weak or mixed curves, or effect the other way; inactive = no such curve, though single readings can be large or run the other way; the % refers to the signal ratio; also: potency is read from the fitted curve at half-maximal effect). The following applies: GR-bla HeLa, beta-lactamase reporter ratio, 18 h. Summed up:
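Agonist-mode qHTS in HeLa cells stably expressing a glucocorticoid-response-element beta-lactamase reporter. Fluorescence intensity read with FRET substrate (2 h, room temperature) after 18 h compound treatment at 37 C.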

Assay [10] has the same target. Kind of assay: qHTS assay to identify small molecule antagonists of the glucocorticoid receptor (GR) signaling pathway (AID 720692; active = well fitted inhibition curve with a large enough effect in the signal ratio in the repeat runs, not every such curve was filed as active; inconclusive = weak or mixed curves, or effect the other way; inactive = no such curve, though single readings can be large or run the other way; the % refers to the signal ratio). Summed up: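 Inhibition of dexamethasone-driven (5 nM final) beta-lactamase expression was measured in GRE-reporter HeLa cells over 18 h at 37C. Fluorescence was read after 2 h with the B/G FRET substrate at room temperature.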
Where [11] appears, read: activation: at 62.4 µM (top of the series).

Unmarked numbers belong to inactive results. Some compounds were tested as several samples or in several runs, with calls that do not always agree. Active and inactive are the calls of the source. Unless noted, calls follow the shape of the dose curve; as a rule, active = well fitted curve in the direction sought with a large enough effect in the repeat runs; inconclusive = weak or mixed curves; inactive = flat fitted curve, though single readings scatter. Non-standard residues stand in square brackets, D forms with d. Residues, ends and D or L forms follow the SMILES beside them. Orn = NCCC[C@H](N)C(=O)O
% is scaled to controls: 0 for no effect and ±100 for the full control effect.

Sequence of Glucocorticoid receptor (Homo sapiens) (P04150 whole entry, looked up): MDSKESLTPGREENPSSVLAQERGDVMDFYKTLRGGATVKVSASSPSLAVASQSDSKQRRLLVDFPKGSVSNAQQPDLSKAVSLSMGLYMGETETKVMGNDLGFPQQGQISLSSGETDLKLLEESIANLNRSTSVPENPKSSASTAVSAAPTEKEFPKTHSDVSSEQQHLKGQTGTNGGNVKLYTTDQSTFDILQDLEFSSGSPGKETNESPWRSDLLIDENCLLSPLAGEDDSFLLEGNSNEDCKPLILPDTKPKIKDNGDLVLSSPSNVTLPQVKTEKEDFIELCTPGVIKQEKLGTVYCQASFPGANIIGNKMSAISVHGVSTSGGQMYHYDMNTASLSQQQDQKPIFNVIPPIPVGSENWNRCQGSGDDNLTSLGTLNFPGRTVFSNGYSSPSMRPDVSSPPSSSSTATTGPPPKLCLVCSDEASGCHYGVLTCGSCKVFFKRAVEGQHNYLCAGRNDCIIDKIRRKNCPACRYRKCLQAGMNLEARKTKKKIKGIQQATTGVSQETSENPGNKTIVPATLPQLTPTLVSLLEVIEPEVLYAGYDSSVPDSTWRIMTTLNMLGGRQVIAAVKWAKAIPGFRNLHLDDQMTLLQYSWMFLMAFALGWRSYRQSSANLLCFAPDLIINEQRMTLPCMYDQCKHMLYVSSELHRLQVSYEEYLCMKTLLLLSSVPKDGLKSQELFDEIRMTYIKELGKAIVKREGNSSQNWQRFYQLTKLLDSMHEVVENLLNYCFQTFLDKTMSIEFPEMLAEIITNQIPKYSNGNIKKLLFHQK

As to `CC1CCCC(C)N1NC(=O)c1ccc(Cl)c(S(N)(=O)=O)c1` (centres undefined), the molecule was called inactive in assay [1], in assay [3], in assay [4] and in [5]. Besides, the Potency entry in assay [2], in [6], in assay [7], in [8], in assay [9] (setting [11]) and in assay [10] was “inactive” in each case.
Turning to `O=C1CCC(c2ccccc2)(C2CCN(Cc3ccccc3)CC2)C(=O)N1` (centres undefined), the molecule was called inactive in assay [1], in assay [3], in assay [4] and in [5]. The Potency entry in [2], in assay [6], in [7], in assay [8] and in assay [9] (setting [11]) was “inactive” each time.
Turning to `C[C@@H]1O[C@@H](OC[C@H]2O[C@@H](Oc3c(-c4ccc(OCCO)c(OCCO)c4)oc4cc(OCCO)cc(O)c4c3=O)[C@H](O)[C@@H](O)[C@@H]2O)[C@H](O)[C@H](O)[C@H]1O`, the call in assay [1], in assay [3], in assay [4] and in assay [5] was inactive. The Potency entry in [2], in assay [6], in assay [7], in assay [8] and in assay [9] (setting [11]) was “inactive” each time.
On to `CCC[C@@H]1C[C@@H](C(=O)N[C@@H]([C@H]2O[C@H](SC)[C@H](OP(=O)(O)O)[C@@H](O)[C@H]2O)[C@H](C)Cl)N(C)C1`, for which the molecule was classed as inactive in assay [1], in [3], in assay [4] and in [5]. Also, the Potency entry in [2], in assay [6], in [7], in assay [8] and in assay [9] (setting [11]) was “inactive” each time.
Regarding `CC(C)C[C@@H]1NC(=O)[C@H](CCCN)NC(=O)[C@H](C(C)C)NC(=O)[C@@H]2CCCN2C(=O)[C@@H](Cc2ccccc2)NC(=O)[C@H](CC(C)C)NC(=O)[C@H](CCCN)NC(=O)[C@H](C(C)C)NC(=O)[C@@H]2CCCN2C(=O)[C@@H](Cc2ccccc2)NC1=O` (cyclo(V[Orn]L[dF]PV[Orn]L[dF]P)), the molecule was called inactive in [1], in [3], in assay [4] and in [5]. For the same molecule, the Potency result in assay [2], in [6], in assay [7] and in assay [8] was “inactive” throughout. Besides, in assay [9] (setting [11]), the Potency was 23.9 µM [inconclusive] (active).
As to `O=C(O)/C=C/C(O)c1ccc(Cl)cc1` (centres undefined), the molecule was called inactive in assay [1], in assay [3], in assay [4] and in assay [5]. Further, the Potency result in [2], in assay [6], in assay [7], in assay [8] and in [9] (setting [11]) was “inactive” each time.
Turning to `COc1c(O)cc2c(c1O)[C@@H]1O[C@H](CO)[C@@H](O)[C@H](O)[C@H]1OC2=O`, the result in assay [1], in assay [3], in assay [4] and in assay [5] was inactive. Also, the Potency entry in assay [2], in assay [6], in assay [7], in [8] and in assay [9] (setting [11]) was “inactive” throughout.
In the case of `CO/N=C(\C(=O)N[C@@H]1C(=O)N2C(C(=O)O)=C(COC(C)=O)CS[C@H]12)c1csc(N)n1` (stereo in doubt), the molecule was called inactive in [1], in [3], in [4] and in assay [5]. Besides, the Potency entry in assay [2], in [6], in assay [7], in [8] and in [9] (setting [11]) was “inactive” in each case.
As for `OCCCNc1ccccc1`, the molecule was classed as inactive in assay [1], in assay [3], in [4] and in assay [5]. Moreover, the Potency result in assay [2], in assay [6], in assay [7], in assay [8], in assay [9] (setting [11]) and in [10] was “inactive” in each case.
In the case of `O=C1c2c(O)cccc2[C@H]([C@@H]2O[C@H](CO)[C@@H](O)[C@H](O)[C@H]2O)c2cc(CO)cc(O)c21`, the molecule was classed as inactive in [1], in assay [3], in [4] and in assay [5]. Further, the Potency entry in [2], in assay [6], in assay [7], in assay [8] and in assay [10] was “inactive” in each case. Further, the activation was 14.2% [inconclusive] (active) in [9] (setting [11]) and -0.87% in assay [9] (at 62.4 µM (top of the series)).
On to `CCOC(=O)COc1ccc2c(=O)cc(-c3ccccc3)oc2c1`, for which the result in assay [1], in assay [3], in assay [4] and in assay [5] was inactive. For the same molecule, the Potency result in assay [2], in assay [6], in assay [7], in assay [8], in assay [9] (setting [11]) and in [10] was “inactive” in each case.
`C[C@H](NCCc1ccc(O)cc1)[C@H](O)c1ccc(O)cc1`: the call in assay [1], in [3], in [4] and in assay [5] was inactive. In addition, the Potency entry in [2], in assay [6], in assay [7], in assay [8], in assay [9] (setting [11]) and in assay [10] was “inactive” throughout.
Consider `COC1[C@@H](O[C@@H]2O[C@H](C)[C@@H](O[C@H]3C[C@@](C)(O)[C@H](OC(=O)CC(C)C)[C@H](C)O3)[C@H](N(C)C)[C@H]2O)[C@@H](CC=O)C[C@@H](C)[C@@H](O)/C=C/C=C/C[C@@H](C)OC(=O)C[C@H]1OC(C)=O` (some centres undefined), for which the molecule was classed as inactive in assay [1], in assay [3], in [4] and in assay [5]. For the same molecule, the Potency result in assay [2], in assay [6], in assay [7], in assay [8], in assay [9] (setting [11]) and in assay [10] was “inactive” throughout.
For the molecule `NC(N)=NCCCCN=C(N)N`, the call in assay [1], in [3], in [4] and in assay [5] was inactive. For the same molecule, the Potency entry in [2], in assay [6], in [7], in [8], in assay [9] (setting [11]) and in assay [10] was “inactive” each time.
`CC(C)Cc1ccc([C@H](C)C(=O)O)cc1`: the outcome in [1], in [3], in assay [4] and in assay [5] was inactive. The Potency result in [2], in assay [6], in assay [7], in [8], in assay [9] (setting [11]) and in [10] was “inactive” throughout.
For the molecule `CN[C@@H]1[C@@H](O[C@H]2O[C@H](CO)[C@@H](N)[C@H](O)[C@H]2O)O[C@H]2C[C@@H](N)[C@@H](O[C@H]3[C@H](O)[C@@H](O)[C@H](N)C[C@@H]3N)O[C@@H]2[C@@H]1O`, the result in [1], in [3], in assay [4] and in [5] was inactive. The Potency result in assay [2], in assay [6], in [7], in assay [8], in assay [9] (setting [11]) and in [10] was “inactive” in each case.
Take `CCCCCCCCCCCCCC(=O)OCC(COP(=O)([O-])OCC[N+](C)(C)C)OC(=O)CCCCCCCCCCCCC` (centres undefined): the result in assay [1], in assay [3], in [4] and in [5] was inactive. In addition, the Potency entry in assay [2], in [6], in [7], in assay [8], in assay [9] (setting [11]) and in assay [10] was “inactive” throughout.

Source of the values: PubChem BioAssay (Tox21).
